Measured values reported in PMC12864922, “TDP-43 directly inhibits mRNA accumulation in neurites through modulation of mRNA stability”.
In all, about 9,900 sequences were measured (“r (bound/input frequency ratio)”: median about 0.7, highest 2% from about 6.5 on). The full list was thinned out, with the highest values kept by preference.

B1: ENSMUSG00000058297.560|Spock2|93:97;225:231 (ssRNA)
RNA: GGGAGUUCUACAGUCCGACGAUCGCUUCGAUAUCCGCAUGCUAACCUGGGGGUGCAAAAGGAGAUUCAAGACAUCCGUACCAAGUCAGGCAGAGCUACCCGCUUCUCAGCCCGUGUCCCACUUAAAACCGUCCGAACACAAAUCACUGAGCUUAGAGUUAAACAUUGUGGUCAAGUGCUUGGGUUCCGUCUGUAGAUUUAAGUGCUGACGUUGUAUCUCUCAGUAAUUUUAGAUGUCUUUUAAAAAAUCUGAACAAGUGUUAGACCCCACACACCGUUGGUGGGCACUCAAGCAUCCCGUGGGCUCUUGCGGUCGCACUAGUGUGGAAUUCUCGGGUGUCAAGG
B2: ENSMUSG00000042529.275|Kcnj12 (ssRNA)
RNA: GGGAGUUCUACAGUCCGACGAUCGCUUCGAUAUCCGCAUGCUAUUACCUGCCACUCACCUCUCUAUCUAGUUGUCGAGUCUAGGGAAGGGCAGAGGGUGGGUCCUGGCCACUGGGUGCCACUGUGGGAGCCGGGGCACCUGUCAUUCUUUCUGAGUAGGUGGGCCUGUAUCCAGAGCAGGGUCUAGGGGCUCCUGCUCCCGGCUCAUCUCAGUGGCCUGAAGCAUUCAAAACUCUAGCCAGCCCCAUCCUCCUCCCUGCCAGAAUGGUCCAGUCCCUGGGCCCUGCUGGAGAGCAGCUCAAACCUCUUGCGGUCGCACUAGUGUGGAAUUCUCGGGUGUCAAGG
B3: ENSMUSG00000042529.296|Kcnj12 (ssRNA)
RNA: GGGAGUUCUACAGUCCGACGAUCGCUUCGAUAUCCGCAUGCUAUCCAGAGCAGGGUCUAGGGGCUCCUGCUCCCGGCUCAUCUCAGUGGCCUGAAGCAUUCAAAACUCUAGCCAGCCCCAUCCUCCUCCCUGCCAGAAUGGUCCAGUCCCUGGGCCCUGCUGGAGAGCAGCUCAAACUGCCUUUCAUCUCUGCCAAAGGCAGGCAGAUGCUGUAUUUUCAAAUUCUCCUGCCCUCUUUUCCCCUUUUUCCCUGUAUUUAUUUAUUGCUUGUGCUAAAGACCAAACUAGCCGCCCCCUUUAGUGCUCUUGCGGUCGCACUAGUGUGGAAUUCUCGGGUGUCAAGG
B4: ENSMUSG00000090935.16|Synj2bp (ssRNA)
RNA: GGGAGUUCUACAGUCCGACGAUCGCUUCGAUAUCCGCAUGCUAAUAUGAACGGACGGGUGGAUUAUUUAGUCACGGAGGAAGAGAUCAACCUGACGAGAGGACCUUCGGGUAAAUGGCCAAGAUCUGAAGAACCUGCUGCACCAAGAUGCUGUAGACCUCUUCCGUAAUGCGGGAUGUGCUGUGUCCCUGAGAGUACAGCACAGGUUACCAGUGCAGAAUGGACCUAUAGUACAUCGAGGUGAAGGAGAGCCAAGUGGAGUUCCUGUAGCUAUGGUGCUGCUACCAGUGUUUGCCCUCACCAUCUCUUGCGGUCGCACUAGUGUGGAAUUCUCGGGUGUCAAGG
B5: ENSMUSG00000061578.1096|Ksr2 (ssRNA)
RNA: GGGAGUUCUACAGUCCGACGAUCGCUUCGAUAUCCGCAUGCUAAGAAGGCUGGGGGAGCUUUCAGGGGUGUGGCCAGUUAUGUACAGAUGUGAAGCUGAGGUCUGAAGGAAAUGGAGGAAGUAGGAAGAUCAGACUGGUUGAAUUAGAAGUCUGUCACUCUAGGUGCUAAGUGACCUUGGACCCAGUCAGUUCUUGGAUUUCUGUUGUAGCCCAGGCUAGCCUCGAACCCUUGAUCCUCCUGUUCCUGGUAGAGAAACAGCCACUAAAUGGUGGGAUAGAAUGUGACUGCUCUAUCCCCGAUCCUCUUGCGGUCGCACUAGUGUGGAAUUCUCGGGUGUCAAGG
B6: ENSMUSG00000029636.193|Wasf3 (ssRNA)
RNA: GGGAGUUCUACAGUCCGACGAUCGCUUCGAUAUCCGCAUGCUAAGCCAGUUGCCCGGGCAGAGACCUGACUUCCCCUCUCCUGCCCUGAUCCUUUUUACCAAAUGGCGAUUCCAUAGUCCUGGCUGAGGCAGGGGCUCAAAGUCCAGUGUCUGCUUUGCAAUUCUGGAAGGACAGCUGCUUAUUUAAAUAAGUCUGUGAUAUCCGCAGGCUUGGGUUACAGGGAGGACCUUGCAGAGGGACCAGGACACUGCCUUCCCUUAGGUGCAUUAUUUACGUGGCCUGCAGCUCUUAAUAUCUCUCACCUCUUGCGGUCGCACUAGUGUGGAAUUCUCGGGUGUCAAGG
B7: ENSMUSG00000058297.31|Spock2|65:69;73:86;95:106;120:126;135:144;150:175 (ssRNA)
RNA: GGGAGUUCUACAGUCCGACGAUCGCUUCGAUAUCCGCAUGCUAACUUAGCAAAUGGAUCCGGAAGUCAGUGCGGAGGACCCUGGCUCCAGUGGGGGAGGACUGGGGACACACGCUACACACAUACACACAUAUGAGAACACACACAUACAUGUGAGAUGUGACACACACAUGUGAGAACACACAUACUGAGAACACACACACACACACACACACACACAUGUGAGUCACCCAAAGGUCCCUAUGUUAUUGAUUUUCAAAUGCACACUUUCACACACAAGGAUACACUAACAGACCAAAAUCAACUCUUGCGGUCGCACUAGUGUGGAAUUCUCGGGUGUCAAGG
B8: ENSMUSG00000058297.30|Spock2|71:75;79:92;101:112;126:132;141:150;156:181 (ssRNA)
RNA: GGGAGUUCUACAGUCCGACGAUCGCUUCGAUAUCCGCAUGCUACAGGCAACUUAGCAAAUGGAUCCGGAAGUCAGUGCGGAGGACCCUGGCUCCAGUGGGGGAGGACUGGGGACACACGCUACACACAUACACACAUAUGAGAACACACACAUACAUGUGAGAUGUGACACACACAUGUGAGAACACACAUACUGAGAACACACACACACACACACACACACACAUGUGAGUCACCCAAAGGUCCCUAUGUUAUUGAUUUUCAAAUGCACACUUUCACACACAAGGAUACACUAACAGACCAACUCUUGCGGUCGCACUAGUGUGGAAUUCUCGGGUGUCAAGG
B9: ENSMUSG00000058297.31|Spock2 (ssRNA)
RNA: GGGAGUUCUACAGUCCGACGAUCGCUUCGAUAUCCGCAUGCUAACUUAGCAAAUGGAUCCGGAAGUCAGUGCGGAGGACCCUGGCUCCAGUGGGGGAGGACUGGGGAGUGUGGCUUGUGUGUAUGUGUGAUAUGAGAUGUGUGUGUAUGAUGUGAGAUGUGAGUGUGUGAUGUGAGAUGUGUGUAUGUGAGAUGUGUGUGUGUGUGUGUGUGUGUGUGAUGUGAGUCACCCAAAGGUCCCUAUGUUAUUGAUUUUCAAAUGCACACUUUCACACACAAGGAUACACUAACAGACCAAAAUCAACUCUUGCGGUCGCACUAGUGUGGAAUUCUCGGGUGUCAAGG
B10: ENSMUSG00000058297.30|Spock2 (ssRNA)
RNA: GGGAGUUCUACAGUCCGACGAUCGCUUCGAUAUCCGCAUGCUACAGGCAACUUAGCAAAUGGAUCCGGAAGUCAGUGCGGAGGACCCUGGCUCCAGUGGGGGAGGACUGGGGAGUGUGGCUUGUGUGUAUGUGUGAUAUGAGAUGUGUGUGUAUGAUGUGAGAUGUGAGUGUGUGAUGUGAGAUGUGUGUAUGUGAGAUGUGUGUGUGUGUGUGUGUGUGUGUGAUGUGAGUCACCCAAAGGUCCCUAUGUUAUUGAUUUUCAAAUGCACACUUUCACACACAAGGAUACACUAACAGACCAACUCUUGCGGUCGCACUAGUGUGGAAUUCUCGGGUGUCAAGG

Biological target: TDP-43 (Homo sapiens, UniProt Q13148 1-414)
Assay: RNA Bind-n-Seq with designed 260-mer pool; 25 mM Tris-HCl, 150 mM KCl, 3 mM MgCl2, BSA (printed 500 mg/mL), 20 units/mL SUPERase IN; pH not stated; 500 nM RNA pool, 1 h, 4 C; TDP-43 5, 50, 500 nM; high values mean tight binding
Conditions: protein: recombinant; tags: SBP (GST cleaved off with PreScission; pGEX-GST-SBP)
Method in brief: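 Streptavidin beads captured recombinant SBP-tagged TDP-43 at 5, 50 or 500 nM, and the beads were incubated for 1 h at 4 °C with 500 nM of an in vitro-transcribed pool of 260-nt 3′ UTR oligos in 25 mM Tris-HCl, 150 mM KCl, 3 mM MgCl2, BSA and SUPERase IN. After washing, bound RNA was eluted with biotin, reverse transcribed, PCR-amplified and sequenced. Binding is reported as R, the mapped-read-normalized abundance of each oligo in the bound sample divided by its abundance in the input. Two independent protein batches served as duplicates.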

Chain of TDP-43 (Q13148 whole entry): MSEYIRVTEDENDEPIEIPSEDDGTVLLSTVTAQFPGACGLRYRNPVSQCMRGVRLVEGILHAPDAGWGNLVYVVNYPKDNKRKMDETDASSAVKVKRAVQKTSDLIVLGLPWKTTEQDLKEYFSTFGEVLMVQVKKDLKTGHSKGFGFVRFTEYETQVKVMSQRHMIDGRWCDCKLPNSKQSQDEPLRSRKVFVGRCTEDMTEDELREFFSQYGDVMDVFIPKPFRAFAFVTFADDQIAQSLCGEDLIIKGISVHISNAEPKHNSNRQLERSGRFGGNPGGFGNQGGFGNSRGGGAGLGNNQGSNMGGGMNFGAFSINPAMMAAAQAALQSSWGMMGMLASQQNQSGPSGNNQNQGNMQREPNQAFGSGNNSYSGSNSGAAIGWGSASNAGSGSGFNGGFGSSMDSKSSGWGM

Binder	binding signal
B1	0.189 R (bound/input frequency ratio)
B2	0.367 R (bound/input frequency ratio)
B3	1.65 R (bound/input frequency ratio)
B4	0.983 R (bound/input frequency ratio)
B5	2.29 R (bound/input frequency ratio)
B6	0.437 R (bound/input frequency ratio)
B7	3.59 R (bound/input frequency ratio)
B8	2.07 R (bound/input frequency ratio)
B9	8.63 R (bound/input frequency ratio)
B10	8.87 R (bound/input frequency ratio)
